{"source": "PubChem BioAssay (NCATS)", "note": "Inconclusive results are not listed. Values without a mark were called inactive. Active and inactive are the calls of the source. Calls come from the whole dose curve; as a rule, active = well fitted cell-killing curve with a large enough effect; inconclusive = small, poorly fitted or top-dose-only effect, or effect the other way; inactive = no such curve, though single readings can be large or run the other way. Starred links: 1 amine or outer side, 2 acyl side, 3 side chain; linkers in the order of their positions; H or OH if unused. Positions of bridges follow the written chain, without caps; N, C: chain ends. Non-standard residues stand in square brackets, D forms with d. Residues, ends and D or L forms follow the SMILES beside them. Chains are numbered I, II in the order given. *: point of attachment. Actinocin(9to1) = Cc1c2oc3c(C)ccc(C(=O)[*:1])c3nc-2c(C(=O)[*:2])c(N)c1=O; NMeV = CN[CH](C(=O)O)C(C)C; Nva = CCC[C@H](N)C(=O)O; Cbz = O=C(OCc1ccccc1)*; Sar = CNCC(=O)O", "data": [{"assay": "Quantitative High-Throughput drug screen in 47 multiple myeloma cell lines against the NCATS MIPE library collection: OPM2_DSMZ cell viability assay (AID 1919872); note: nearly all actives have a fitted effect of over 30% in size; note: potency is the fitted concentration of half-maximal effect", "details": "OPM2 myeloma viability, CellTiter-Glo ATP luminescence, 48 h; series mostly up to 45.8 µM; viability (% of DMSO): at the top concentration", "description": "PI: Beverly A. Mock Ph.D.\nLaboratory of Cancer Biology and Genetics,\nCenter for Cancer Research, National Cancer Institute,\nNational Institute of Health, Bethesda, Maryland\nDrug resistance and disease progression are common in multiple myeloma (MM) patients, underscoring the need for new therapeutic combinations. […] We hypothesized that effective combinations would reduce MYC expression and enhance p16 activity. […] These preclinical data identify potentially useful drug combinations for evaluation in drug-resistant MM and reveal potential mechanisms of combined drug sensitivity.\nDescribed herein is the primary MIPE qHTS used to cherrypick compounds. Validated compounds were then further tested for potential synergistic activiy.\n[1] Peat TJ, Gaikwad SM, Dubois W, Gyabaah-Kessie N, Zhang S, Gorjifard S, Phyo Z, Andres M, Hughitt VK, Simpson RM, Miller MA, Girvin AT, Taylor A, Williams D, D'Antonio N, Zhang Y, Rajagopalan A, Flietner E, Wilson K, Zhang X, Shinn P, Klumpp-Thomas C, McKnight C, Itkin Z, Chen L, Kazandijian D, Zhang J, Michalowski AM, Simmons JK, Keats J, Thomas CJ, Mock BA. Drug combinations identified by high-throughput screening promote cell cycle transition and upregulate Smad pathways in myeloma. Cancer Lett. 2023 Aug 1;568:216284. doi: 10.1016/j.canlet.2023.216284. Epub 2023 Jun 24. PMID: 37356470; PMCID: PMC10408729.\nSEQUENCE No. (e.g., 1, 2, 3, etc.); […] (e.g., Cells, Incubation, Reagent, etc.); VALUE and DESCRIPTION.\n1; Cells; 5 uL; white, solid bottom 1536-well Greiner assay plate.\n2; Compounds; 23 nL; Kalypsis pin tool (Wako USA) equipped with a 1536-well pin head to transfer to the assay plates.\n3; Incubation; 48 hours; 37C incubation.\n4; Reagent;5uL; CellTiter Glo (Promega).\n5; Detector; 425V; Luminescence; Viewlux PerkinElmer.\nNOTES (numbers refer to Sequence numbers above)\n1. The cell-based screening methods employed in this study were like those previously published. Briefly, the corresponding myeloma cell lines were screened in 1,536-well plates with 500 cells, 5-uL per well for inhibition of cell viability (assessed by measuring ATP levels with CellTiterGlo).\n2. NCATS MIPE 4.0 library of approved and investigational drugs were added using the Kalypsis pin tool. Wells treated with DMSO only for 100% viability and media only wells for 0% viability were used as controls.\n3. The assay plates were covered and incubated for 48 hours in a 37C, 5% CO2 incubator with controlled humidity.\n4. After 48 hours, CellTilter-GloTM luminescent substrate mix (Promega) reagent was added to the assay plate and plates we incubated for 5 min at room temperature.\n5. Signal was measured as median relative luminescence units on a ViewLux (PerkinElmer) multiplate reader.\n[1] Heske CM, Davis MI, Baumgart JT, Wilson K, Gormally MV, Chen L, Zhang X, Ceribelli M, Duveau DY, Guha R, Ferrer M, Arnaldez FI, Ji J, Tran HL, Zhang Y, Mendoza A, Helman LJ, Thomas CJ. Matrix Screen Identifies Synergistic Combination of PARP Inhibitors and Nicotinamide Phosphoribosyltransferase (NAMPT) Inhibitors in Ewing Sarcoma. Clin Cancer Res. 2017 Dec 1;23(23):7301-7311. doi: 10.1158/1078-0432.CCR-17-1121. Epub 2017 Sep 12. PMID: 28899971; PMCID: PMC6636827.", "units": {"viability (% of DMSO)": "%"}, "values": [{"compound": "CC(C)N1[N]C(=C2C=c3cc(O)ccc3=N2)c2c(N)ncnc21", "Potency": "0.235 µM (active)"}, {"compound": "C=CC(=O)Nc1ccc2ncnc(Nc3ccc(OCc4cccc(F)c4)c(Cl)c3)c2c1", "Potency": "1.05 µM (active)"}, {"compound": "CCCCOc1ccc(C(=O)Nc2ccc(F)cc2F)cc1", "viability (% of DMSO)": 117}, {"compound": "O=C(Nc1cccc(Nc2ncc(Br)c(NCCc3cnc[nH]3)n2)c1)N1CCCC1", "Potency": "4.18 µM (active)"}, {"compound": "Cc1c2oc3c(C)ccc(C(=O)NC4C(=O)NC(C(C)C)C(=O)N5CCCC5C(=O)N(C)CC(=O)N(C)C(C(C)C)C(=O)OC4C)c3nc-2c(C(=O)NC2C(=O)NC(C(C)C)C(=O)N3CCCC3C(=O)N(C)CC(=O)N(C)C(C(C)C)C(=O)OC2C)c(N)c1=O", "note": "(stereo not given) (I: TVP[Sar][NMeV] / II: TVP[Sar][NMeV]; ester I:1-I:C, II:1-II:C; linker I:N-II:N via Actinocin(9to1); configuration not given here)", "viability (% of DMSO)": 4.82}, {"compound": "CC(C)C[C@@H](C=O)NC(=O)[C@H](CC(C)C)NC(=O)[C@H](CC(C)C)NC(=O)OCc1ccccc1", "note": "(Cbz-Leu-Leu-Leu-aldehyde)", "Potency": "0.662 µM (active)"}, {"compound": "CC(=O)OC[C@@H]1O[C@@H](n2ccc(=O)[nH]c2=O)[C@H](OC(C)=O)[C@H]1OC(C)=O", "viability (% of DMSO)": 103}, {"compound": "CCC[C@@H](C=O)NC(=O)[C@H](CC(C)C)NC(=O)[C@H](CC(C)C)NC(=O)OCc1ccccc1", "note": "(Cbz-Leu-Leu-[Nva]-aldehyde)", "Potency": "1.66 µM (active)"}, {"compound": "C[C@@]12C(=O)OC(=O)[C@@]1(C)C1CCC2O1", "Potency": "0.662 µM (active)"}, {"compound": "CCN(C(=O)c1c(O)c2c(Cl)cccc2n(C)c1=O)c1ccccc1", "viability (% of DMSO)": 102}, {"compound": "N#Cc1c(NC(=O)c2cccc3ccccc23)sc2c1CCCC2", "Potency": "0.743 µM (active)"}, {"compound": "c1cc(CN2CCCNCCNCCCNCC2)ccc1CN1CCCNCCNCCCNCC1", "viability (% of DMSO)": 105}, {"compound": "COC(=O)[C@@H]1[C@H]2C[C@@H]3c4[nH]c5ccccc5c4CCN3C[C@@H]2CC[C@@H]1O", "viability (% of DMSO)": 97.8}, {"compound": "COC(=O)[C@H](CCCN=C(N)N)NS(=O)(=O)c1ccc(C)cc1", "viability (% of DMSO)": 104}, {"compound": "COC1=C(OC)C(=O)C(CC=C(C)CCC=C(C)CCC=C(C)CCC=C(C)CCC=C(C)CCC=C(C)CCC=C(C)CCC=C(C)CCC=C(C)CCC=C(C)C)=C(C)C1=O", "viability (% of DMSO)": 115}, {"compound": "C[C@H](NCc1ccc(OCc2cccc(F)c2)cc1)C(N)=O", "Potency": "11.8 µM (active)"}, {"compound": "CCOC(=O)[C@H](CCc1ccccc1)N[C@@H](C)C(=O)N1[C@@H](C(=O)O)C[C@H]2CCC[C@@H]21", "Potency": "26.4 µM (active)"}, {"compound": "O=C(C=Cc1ccc(CN(CCO)CCc2c[nH]c3ccccc23)cc1)NO", "Potency": "0.209 µM (active)"}, {"compound": "C[C@]12CC[C@@H]3c4ccc(O)cc4CC[C@H]3[C@H]1CC[C@H]2O", "Potency": "18.7 µM (active)"}, {"compound": "CC(C)C[C@H](NC(=O)[C@@H](NC(=O)c1cccc(-c2ccccc2)n1)[C@@H](C)O)B(O)O", "Potency": "0.0418 µM (active)"}, {"compound": "CCCCCCCCCCCCc1ccc(S(=O)(=O)Nc2nncs2)cc1", "viability (% of DMSO)": 91.8}, {"compound": "Nc1nc(=O)n([C@H]2CSC(CO)O2)cc1F", "note": "(stereo not given in full)", "viability (% of DMSO)": 103}, {"compound": "COc1cc([C@@H]2c3cc4c(cc3[C@H](O)[C@H]3COC(=O)[C@@H]23)OCO4)cc(OC)c1OC", "Potency": "0.148 µM (active)"}, {"compound": "COc1cc(OC)c(C=CS(=O)(=O)Cc2ccc(OC)c(NCC(=O)O)c2)c(OC)c1", "Potency": "0.372 µM (active)"}, {"compound": "C#C[C@]1(O)CC[C@@H]2[C@@H]3CCC4=CC(=O)CC[C@@H]4[C@H]3CC[C@@]21CC", "viability (% of DMSO)": 93.3}, {"compound": "CC(=O)OCC(=O)[C@@]12N=C(C)O[C@H]1C[C@H]1[C@@H]3CCC4=CC(=O)C=C[C@]4(C)[C@@H]3[C@@H](O)C[C@@]12C", "viability (% of DMSO)": 104}, {"compound": "CC(Oc1ccc(O)cc1)(P(=O)(O)O)P(=O)(O)O", "viability (% of DMSO)": 104}, {"compound": "COc1ccc2cc([S+]([O-])Cc3ncc(C)c(OC)c3C)nc2c1", "viability (% of DMSO)": 115}, {"compound": "NC(=O)c1cccc(-c2cccc(OC(=O)NC3CCCCC3)c2)c1", "viability (% of DMSO)": 119}, {"compound": "Nc1nc(=O)n([C@H]2C[C@H](O)[C@@H](CO)O2)cc1F", "viability (% of DMSO)": 99}, {"compound": "N#CC(=Cc1ccc(O)c(O)c1)C(=O)NCc1ccccc1", "viability (% of DMSO)": 111}, {"compound": "COc1ccc2c(c1OC)C(=O)OC2[C@H]1c2c(cc3c(c2OC)OCO3)CCN1C", "note": "(stereo not given in full)", "Potency": "0.0662 µM (active)"}, {"compound": "Cc1cnc(Nc2ccc(N3CCN(C)CC3)cc2)nc1Nc1cccc(S(=O)(=O)NC(C)(C)C)c1", "Potency": "6.62 µM (active)"}, {"compound": "CC(=O)[C@]1(O)Cc2c(O)c3c(c(O)c2[C@@H](O[C@H]2C[C@H](N)[C@@H](O)[C@H](C)O2)C1)C(=O)c1ccccc1C3=O", "Potency": "0.662 µM (active)"}, {"compound": "C[C@H](NC(=O)[C@@H](O)c1cc(F)cc(F)c1)C(=O)N[C@@H]1C(=O)N(C)c2ccccc2-c2ccccc21", "viability (% of DMSO)": 118}, {"compound": "CC(=CC(=O)Nc1ccccc1C(=O)O)c1ccc2ccccc2c1", "viability (% of DMSO)": 86.4}, {"compound": "Cc1cnn(C)c1C(=O)Nc1cc(Nc2ccc3c(C=Cc4ccccn4)n[nH]c3c2)ccc1F", "Potency": "18.7 µM (active)"}, {"compound": "N#CNC(=NCCCCCCOc1ccc(Cl)cc1)Nc1ccncc1", "Potency": "0.0148 µM (active)"}, {"compound": "CCc1c(O)cc(O)c(C(=O)c2ccc(OCCN3CCOCC3)c(OC)c2)c1CC(=O)N(CCOC)CCOC", "Potency": "1.05 µM (active)"}, {"compound": "Cc1ncc(-c2ccnc(Nc3ccc(S(C)(=O)=O)cc3)n2)n1C(C)C", "Potency": "3.72 µM (active)"}]}]}
